# Unmarked numbers belong to inactive results. Records with an inconclusive call do not appear. Where a call stands in place of a potency, no number is given. The source made the active and inactive calls. Calls follow the shape of the dose curve; as a rule, active = well fitted curve in the direction sought with a large enough effect in the repeat runs; inconclusive = weak or mixed curves; inactive = no such curve, though single readings can be large; an effect the other way counts as inactive or inconclusive.
# Key:
# [1] = qHTS RealTime-Glo MT Cell Viability Assay in HEK293 cells - 16 hour (AID 1224872); also: nearly all actives have a fitted effect of over 50% in size; also: potency is read from the fitted curve at half-maximal effect
# In short: (§1)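 Cells + reagent dispensed (600 cells/well, HEK293) → 5 h at 37 C/5% CO2 → 23 nL compound in DMSO pinned → 40 h at 37 C → luminescence read at 0, 8, 16, 24, 32, 40 h.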
# [2] = qHTS RealTime-Glo MT Cell Viability Assay in HepG2 cells - 8 hour (AID 1224873); also: nearly all actives have a fitted effect of over 55% in size
# In short: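 HepG2 cells (600/well) mixed with RealTime-Glo MT reagent, settled 5 h at 37 C/5% CO2 before compound addition. Nonlytic NanoLuc luminescence from viable-cell prosubstrate reduction read repeatedly during 40 h treatment at 37 C.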
# [3] = qHTS RealTime-Glo MT Cell Viability Assay in HEK293 cells - 40 hour (AID 1224874); conditions: RealTime-Glo luminescence; max response: stronger effect = lower value; also: nearly all actives have a fitted effect of over 50% in size; also: potency is read from the fitted curve at half-maximal effect
# In short: (§2)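 Luminescence readout at each listed time point; HEK293, 600 cells/well, RealTime-Glo MT reagent added with cells; compounds pinned (23 nL in DMSO) after 5 h at 37 C; continuous culture at 37 C.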
# [4] = A CellTox Green Cytotoxicity Assay to monitor cytotoxicity in HEK293 cells - 24 hour (AID 1224875); also: series mostly up to about 77 µM; nearly all actives have a fitted effect of over 45% in size
# In short: (§3)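 Read-out: fluorescence of a cell-impermeant cyanine dye staining DNA of dead cells, proportional to cytotoxicity. HEK293, 600 cells/well with reagent, compound (23 nL DMSO) added after 5 h; reads at 0, 8, 16, 24, 32, 40 h.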
# [5] = A CellTox Green Cytotoxicity Assay to monitor cytotoxicity in HepG2 cells - 16 hour (AID 1224876); also: nearly all actives have a fitted effect of over 45% in size
# In short: (§4)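 HepG2, 600 cells/well premixed w/ CellTox Green; 5 h settle, 37 C/5% CO2; pintool cpd add (DMSO); 37 C, 40 h; fluorescence read at 0, 8, 16, 24, 32, 40 h.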
# [6] = qHTS RealTime-Glo MT Cell Viability Assay in HepG2 cells - 32 hour (AID 1224877); also: nearly all actives have a fitted effect of over 55% in size
# In short: (§5)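 Real-time, nonlytic viability: 600 HepG2 cells/well mixed with NanoLuc enzyme plus prosubstrate; 5 h settle, compound (DMSO) added by pintool; luminescence monitored over 40 h at 37 C.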
# [7] = A CellTox Green Cytotoxicity Assay to monitor cytotoxicity in HepG2 cells - 24 hour (AID 1224878); also: nearly all actives have a fitted effect of over 45% in size
# In short: as §4
# [8] = A CellTox Green Cytotoxicity Assay to monitor cytotoxicity in HepG2 cells - 40 hour (AID 1224879); also: nearly all actives have a fitted effect of over 40% in size
# In short: as §4
# [9] = qHTS RealTime-Glo MT Cell Viability Assay in HEK293 cells - 0 hour (AID 1224880); also: top concentration of the series differs between compounds; nearly all actives have a fitted effect of over 45% in size
# In short: as §2
# [10] = A CellTox Green Cytotoxicity Assay to monitor cytotoxicity in HEK293 cells - 32 hour (AID 1224881); also: nearly all actives have a fitted effect of over 40% in size
# In short: as §3
# [11] = A CellTox Green Cytotoxicity Assay to monitor cytotoxicity in HepG2 cells - 0 hour (AID 1224882); also: nearly all actives have a fitted effect of over 35% in size
# In short: as §4
# [12] = A CellTox Green Cytotoxicity Assay to monitor cytotoxicity in HepG2 cells - 32 hour (AID 1224883); also: nearly all actives have a fitted effect of over 50% in size
# In short: as §4
# [13] = A CellTox Green Cytotoxicity Assay to monitor cytotoxicity in HEK293 cells - 8 hour (AID 1224884); also: nearly all actives have a fitted effect of over 35% in size
# In short: as §3
# [14] = qHTS RealTime-Glo MT Cell Viability Assay in HepG2 cells - 16 hour (AID 1224885); also: nearly all actives have a fitted effect of over 50% in size
# In short: as §5
# [15] = qHTS RealTime-Glo MT Cell Viability Assay in HEK293 cells - 24 hour (AID 1224886); also: nearly all actives have a fitted effect of over 50% in size; also: potency is read from the fitted curve at half-maximal effect
# In short: as §1
# [16] = qHTS RealTime-Glo MT Cell Viability Assay in HEK293 cells - 8 hour (AID 1224887)
# In short: as §2
# [17] = A CellTox Green Cytotoxicity Assay to monitor cytotoxicity in HEK293 cells - 16 hour (AID 1224888); also: nearly all actives have a fitted effect of over 35% in size
# In short: as §3
# [18] = qHTS RealTime-Glo MT Cell Viability Assay in HepG2 cells - 0 hour (AID 1224889); also: nearly all actives have a fitted effect of over 50% in size
# In short: as §5
# [19] = A CellTox Green Cytotoxicity Assay to monitor cytotoxicity in HepG2 cells - 8 hour (AID 1224890); also: nearly all actives have a fitted effect of over 45% in size
# In short: as §4
# [20] = qHTS assay to identify small molecule antagonists of the estrogen receptor alpha (ER-alpha) signaling pathway using the BG1 cell line in the presence of 0.1 nM 17-beta-estradiol - cell viability counter screen (AID 1259241); also: nearly all actives have a fitted effect of over 40% in size
# In short: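 Estradiol-stimulated (0.1 nM) VM7Luc4E2 cells exposed to compounds 22 hr; viability measured by fluorescence of cleaved CellTiter-Fluor substrate after 30 min.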
smiles,measurement,setting,value
Nc1ccc(Cl)cc1[N+](=O)[O-],Potency,[1],inactive
same,Potency,[2],inactive
same,max response,[3],2.66%
same,Potency,[4],inactive
same,Potency,[5],inactive
same,Potency,[6],inactive
same,Potency,[7],inactive
same,Potency,[8],inactive
same,Potency,[9],inactive
same,Potency,[10],inactive
same,Potency,[11],inactive
same,Potency,[12],inactive
same,Potency,[13],inactive
same,Potency,[14],inactive
same,Potency,[15],inactive
same,Potency,[16],inactive
same,Potency,[17],inactive
same,Potency,[18],inactive
same,Potency,[19],inactive
same,Potency,[20],inactive
O=C(O)C(Cc1cc(I)c(O)c(I)c1)c1ccccc1 (configuration not stated),Potency,[1],inactive
same,Potency,[2],inactive
same,max response,[3],0.775%
same,Potency,[4],inactive
same,Potency,[5],inactive
same,Potency,[6],inactive
same,Potency,[7],inactive
same,Potency,[8],inactive
same,Potency,[9],inactive
same,Potency,[10],inactive
same,Potency,[11],inactive
same,Potency,[12],inactive
same,Potency,[13],inactive
same,Potency,[14],inactive
same,Potency,[15],inactive
same,Potency,[16],inactive
same,Potency,[17],inactive
same,Potency,[18],inactive
same,Potency,[19],inactive
same,Potency,[20],inactive
CC1(C)C(=O)N(Br)C(=O)N1Cl,Potency,[1],inactive
same,Potency,[2],inactive
same,max response,[3],8.13%
same,Potency,[4],inactive
same,Potency,[5],inactive
same,Potency,[6],inactive
same,Potency,[7],inactive
same,Potency,[8],inactive
same,Potency,[9],inactive
same,Potency,[10],inactive
same,Potency,[11],inactive
same,Potency,[12],inactive
same,Potency,[13],inactive
same,Potency,[14],inactive
same,Potency,[15],inactive
same,Potency,[17],inactive
same,Potency,[18],inactive
same,Potency,[19],inactive
same,Potency,[20],inactive
CC1CC(O)CC(C)(C)C1 (configuration not stated),Potency,[1],inactive
same,Potency,[2],inactive
same,max response,[3],-3.83%
same,Potency,[4],inactive
same,Potency,[5],inactive
same,Potency,[6],inactive
same,Potency,[7],inactive
same,Potency,[8],inactive
same,Potency,[9],inactive
same,Potency,[10],inactive
same,Potency,[11],inactive
same,Potency,[12],inactive
same,Potency,[13],inactive
same,Potency,[14],inactive
same,Potency,[15],inactive
same,Potency,[16],inactive
same,Potency,[17],inactive
same,Potency,[18],inactive
same,Potency,[19],inactive
O=C(NCCCN1CCOCC1)c1ccc(Cl)cc1,Potency,[1],inactive
same,Potency,[2],inactive
same,max response,[3],7.84%
same,Potency,[4],inactive
same,Potency,[5],inactive
same,Potency,[6],inactive
same,Potency,[7],inactive
same,Potency,[8],inactive
same,Potency,[9],inactive
same,Potency,[10],inactive
same,Potency,[11],inactive
same,Potency,[12],inactive
same,Potency,[13],inactive
same,Potency,[14],inactive
same,Potency,[16],inactive
same,Potency,[17],inactive
same,Potency,[18],inactive
same,Potency,[19],inactive
same,Potency,[20],inactive
Nc1ccc(S(=O)(=O)O)cc1,Potency,[1],inactive
same,Potency,[2],inactive
same,max response,[3],0.165%
same,Potency,[4],inactive
same,Potency,[5],inactive
same,Potency,[6],inactive
same,Potency,[7],inactive
same,Potency,[8],inactive
same,Potency,[9],inactive
same,Potency,[10],inactive
same,Potency,[11],inactive
same,Potency,[12],inactive
same,Potency,[13],inactive
same,Potency,[14],inactive
same,Potency,[15],inactive
same,Potency,[17],inactive
same,Potency,[18],inactive
same,Potency,[19],inactive
same,Potency,[20],inactive
CN(C(=O)C(Cl)Cl)c1ccc(OC(=O)c2ccco2)cc1,Potency,[1],inactive
same,Potency,[2],inactive
same,max response,[3],-3.14%
same,Potency,[4],inactive
same,Potency,[5],inactive
same,Potency,[6],inactive
same,Potency,[7],inactive
same,Potency,[8],inactive
same,Potency,[9],inactive
same,Potency,[10],inactive
same,Potency,[11],inactive
same,Potency,[12],inactive
same,Potency,[13],inactive
same,Potency,[14],inactive
same,Potency,[15],inactive
same,Potency,[16],inactive
same,Potency,[17],inactive
same,Potency,[18],inactive
same,Potency,[19],inactive
same,Potency,[20],inactive
CC(C)(C)C(=O)O,Potency,[1],inactive
same,Potency,[2],inactive
same,max response,[3],6.48%
same,Potency,[4],inactive
same,Potency,[5],inactive
same,Potency,[6],inactive
same,Potency,[7],inactive
same,Potency,[8],inactive
same,Potency,[9],inactive
same,Potency,[10],inactive
same,Potency,[11],inactive
same,Potency,[12],inactive
same,Potency,[13],inactive
same,Potency,[14],inactive
same,Potency,[15],inactive
same,Potency,[16],inactive
same,Potency,[17],inactive
same,Potency,[18],inactive
same,Potency,[19],inactive
CCCCCCCCCOC(C)=O,Potency,[1],inactive
same,Potency,[2],inactive
same,max response,[3],-10.8%
same,Potency,[4],inactive
same,Potency,[5],inactive
same,Potency,[6],inactive
same,Potency,[7],inactive
same,Potency,[9],inactive
same,Potency,[11],inactive
same,Potency,[12],inactive
same,Potency,[13],inactive
same,Potency,[14],inactive
same,Potency,[15],inactive
same,Potency,[16],inactive
same,Potency,[17],inactive
same,Potency,[18],inactive
same,Potency,[19],inactive
COc1ccc(CCC(=O)c2c(O)cc(O[C@@H]3O[C@H](CO)[C@@H](O)[C@H](O)[C@H]3O[C@@H]3O[C@@H](C)[C@H](O)[C@@H](O)[C@H]3O)cc2O)cc1O,Potency,[1],inactive
same,Potency,[2],inactive
same,max response,[3],12.3%
same,Potency,[4],inactive
same,Potency,[5],inactive
same,Potency,[6],inactive
same,Potency,[7],inactive
same,Potency,[9],inactive
same,Potency,[10],inactive
same,Potency,[11],inactive
same,Potency,[12],inactive
same,Potency,[13],inactive
same,Potency,[14],inactive
same,Potency,[16],inactive
same,Potency,[17],inactive
same,Potency,[18],inactive
same,Potency,[19],inactive
same,Potency,[20],inactive
COCCOC,Potency,[1],932 nM (active)
same,Potency,[2],inactive
same,Potency,[3],830 nM (active)
same,Potency,[4],inactive
same,Potency,[5],inactive
same,Potency,[6],inactive
same,Potency,[7],inactive
same,Potency,[9],inactive
same,Potency,[10],inactive
same,Potency,[11],inactive
same,Potency,[12],inactive
same,Potency,[13],inactive
same,Potency,[14],inactive
same,Potency,[15],740 nM (active)
same,Potency,[17],inactive
same,Potency,[18],inactive
same,Potency,[19],inactive
